Results filed as inconclusive are left out. Where a call stands in place of a potency, no number is given. Values without a mark were called inactive. Calls of active or inactive are those of the source. Calls follow the shape of the full dose curve.
Assay: p53 small molecule agonists, cell-based qHTS assay with rat liver microsomes (AID 1963578)
Details: HCT-116 p53RE-bla, beta-lactamase ratio, 16 h; series mostly up to 66 µM
Text: U.S. Tox21 Program National Center for Advancing Translational Sciences [NCATS] Division of Preclinical Innovation [DPI] U.S. Environmental Protection Agency [EPA] National Institutes of Environmental Health Sciences [NIEHS] National Toxicology Program [NTP] U.S. Food and Drug Administration [FDA] Tox21 Assay Overview: p53, a tumor suppressor protein, is activated following cellular insult, including DNA damage and other cellular stresses. The activation of p53 regulates cell fate by inducing DNA repair, cell cycle arrest, apoptosis, or cellular senescence. The activation of p53, therefore, is a good indicator of DNA damage and other cellular stresses. […] The activation of the reporter gene under culture conditions can be detected by fluorescence intensity. This cell line was used to screen the Tox21 10K compound library in the condition of presence of rat liver microsomes and to identify agonists that activate the p53 signaling pathway after in vitro metabolic activation (Ooka et al., Archive of Toxicology 96:1975-1987, 2022).
Tox21 Assay Protocol Summary: The p53RE-bla cells were dispensed at 4,000cells/3ul/well in 1536-well black-clear bottom plates. After the assay plates were incubated at 37 C, 5% CO2 incubator for 5 hours, 23 nL of compounds dissolved in DMSO, positive controls or DMSO only was transferred to the assay plate. Following compound addition, 3 uL of rat liver microsomes (Molecular Toxicology, Boone, NC) at final concentration of 0.5 mg/mL and 1uL of Beta-Nicotinamide adenine dinucleotide 2-phosphate (NADPH) at final concentration of 0.5 mg/mL were transferred to the assay plate. The plates were incubated at 37 C for 16 hours. 1 uL of LiveBLAzer detection mixture was added to each well and the plates were incubated at room temperature in the dark for 2 h.

| Compound | Potency | activation |
| --- | --- | --- |
| Cc1c(-c2cccnc2)c2ccccc2n1CCCCC(=O)O | inactive |  |
| CCO[Si](CCCS)(OCC)OCC | inactive |  |
| CCN(CC)c1ccc(C(=C2C=CC(=[N+](CC)CC)C=C2)c2cc(S(=O)(=O)O)ccc2S(=O)(=O)[O-])cc1 | inactive |  |
| OCc1cc(C(O)CNCCCCCCOCCCCc2ccccc2)ccc1O (stereo not given) | inactive |  |
| C=CC(=O)OCCCCCCOC(=O)C=C | inactive |  |
| C=Cc1ccc(S(=O)(=O)O)cc1 | inactive |  |
| CCN1CCN(C(=O)N[C@@H](C(=O)N[C@@H]2C(=O)N3C(C(=O)O)=C(CSc4nnnn4C)CS[C@H]23)c2ccc(O)cc2)C(=O)C1=O | inactive |  |
| O=C(Oc1cccc2cccnc12)c1ccccc1 | inactive |  |
| CCc1cc(SCc2sc(-c3ccc(C(F)(F)F)cc3)nc2CN2CCN(c3ccc(OC)cc3)CC2)ccc1OCC(=O)O | inactive |  |
| O=C(N/N=C/c1ccc([N+](=O)[O-])o1)c1ccc(O)cc1 | inactive |  |
| CN(C)CCCN1c2ccccc2Sc2ccc(C(F)(F)F)cc21 | inactive |  |
| O=S(c1cc(Cl)cc(Cl)c1O)c1cc(Cl)cc(Cl)c1O | inactive |  |
| O=C1C=CC(=O)N1c1ccccc1 | inactive |  |
| C[C@H]1O[C@@H](O[C@H]2CC[C@@]3(C)[C@H](CC[C@@H]4[C@@H]3C[C@@H](O)[C@]3(C)[C@@H](C5=CC(=O)OC5)CC[C@]43O)C2)C[C@H](O)[C@@H]1O[C@H]1C[C@H](O)[C@H](O[C@H]2C[C@H](O)[C@H](O[C@@H]3O[C@H](CO)[C@@H](O)[C@H](O)[C@H]3O)[C@@H](C)O2)[C@@H](C)O1 | inactive |  |
| CC(C)(C)c1csc(-c2cc3cc(OCc4ccccc4CC(=O)O)ccc3o2)n1 | inactive |  |
| CC(C)CCOC(=O)c1ccc(N(C)C)cc1 | inactive |  |
| CSc1ccc(O)cc1C | inactive |  |
| CC1C2CC(CC2C2CCCC(O)C2)C1(C)C (stereo not given) | inactive |  |
| c1ccc2sc(SSc3nc4ccccc4s3)nc2c1 |  | -0.548% [at 13.6 µM] |
| COCC(=O)O[C@]1(CCN(C)CCCc2nc3ccccc3[nH]2)CCc2cc(F)ccc2[C@@H]1C(C)C | inactive |  |

| Compound | Potency | activation |
| --- | --- | --- |
| CCc1cc2cc(OC)c(OC)cc2c(Cc2ccccc2)n1 | inactive |  |
| Nc1ccn([C@H]2CS[C@@H](CO)O2)c(=O)n1 | inactive |  |
| CC[C@H]1CC[C@H](NCc2cc3c(cc2OC)[C@H]2C[C@H]2C(=O)N3C)[C@H](c2ccccc2)N1 | inactive |  |
| C=CC(=O)OCCn1c(=O)n(CCOC(=O)C=C)c(=O)n(CCOC(=O)C=C)c1=O | inactive |  |
| CS(=O)(=O)Nc1ccc([N+](=O)[O-])cc1Oc1ccccc1 | inactive |  |
| O=C1C=CC(=O)N1 | inactive |  |
| CC(C)CCOC(=O)/C=C/c1ccccc1 | inactive |  |
| Cc1ccc(N/N=c2\c(=O)cc/c(=N\Nc3ccc(S(=O)(=O)O)cc3)c2=O)c(C)c1 | inactive |  |
| CCC(=O)Oc1ccc(/C(CC)=C(\CC)c2ccc(OC(=O)CC)cc2)cc1 | inactive |  |
| NS(=O)(=O)c1cc2c(cc1Cl)NC(CSCc1ccccc1)=NS2(=O)=O | inactive |  |
| CCCCC(CC)COC(=O)CCCCC(=O)OCc1ccccc1 (stereo not given) | inactive |  |
| COc1cc2ncnc(Nc3cccc(Cl)c3)c2cc1OC |  | -0.041% [at 13.6 µM] |
| CCO/C=C1\N=C(c2ccccc2)OC1=O | inactive |  |
| CNS(=O)(=O)c1cc(C(=O)N2CCC(CCN3C4CCC3CC(n3c(C)nc5ccccc53)C4)(c3cccc(F)c3)CC2)c(Cl)cc1F (stereo not given) | inactive |  |
| CN1CCCN(C(c2ccccc2)c2ccc(Cl)cc2)CC1 (stereo not given) | inactive |  |
| CC(C)C1=CC2=CC[C@@H]3[C@](C)(CCC[C@@]3(C)C(=O)O)[C@H]2CC1 | inactive |  |
| C[Si](Cl)(c1ccccc1)c1ccccc1 | inactive |  |
| CC1(C)O[C@@H]2C[C@H]3[C@@H]4CCC5=CC(=O)C=C[C@]5(C)[C@H]4[C@@H](O)C[C@]3(C)[C@]2(C(=O)CO)O1 | inactive |  |
| CC1(C)C(=O)N(Br)C(=O)N1Br | inactive |  |
| C[C@H](CS)C(=O)N1CCC[C@H]1C(=O)O | inactive |  |
